Assay results: PubChem BioAssay
The source made the active and inactive calls.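 How the source made its calls, unless noted: active means mean inhibition over 43.08%, the solvent-only control mean plus 3 SD; inactive means the rest.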

Columns and labels:
[1] = target: Nuclear receptor coactivator 3 (Homo sapiens) (UniProt Q9Y6Q9); experiment: NCOA3 GAL4-fusion reporter inhibition – cell-based, luminescence, quadruplicate, confirmation (AID 588792); conditions: HEK293 GAL4-SRC3 luciferase reporter, at 3.6 µM, active compounds read high;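 further: 0% = DMSO treated cells and 100% = gossypol at 36 µM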
Nuclear receptor coactivator 3 (Homo sapiens), sequence (Q9Y6Q9 whole entry, looked up, the tested form may be a part): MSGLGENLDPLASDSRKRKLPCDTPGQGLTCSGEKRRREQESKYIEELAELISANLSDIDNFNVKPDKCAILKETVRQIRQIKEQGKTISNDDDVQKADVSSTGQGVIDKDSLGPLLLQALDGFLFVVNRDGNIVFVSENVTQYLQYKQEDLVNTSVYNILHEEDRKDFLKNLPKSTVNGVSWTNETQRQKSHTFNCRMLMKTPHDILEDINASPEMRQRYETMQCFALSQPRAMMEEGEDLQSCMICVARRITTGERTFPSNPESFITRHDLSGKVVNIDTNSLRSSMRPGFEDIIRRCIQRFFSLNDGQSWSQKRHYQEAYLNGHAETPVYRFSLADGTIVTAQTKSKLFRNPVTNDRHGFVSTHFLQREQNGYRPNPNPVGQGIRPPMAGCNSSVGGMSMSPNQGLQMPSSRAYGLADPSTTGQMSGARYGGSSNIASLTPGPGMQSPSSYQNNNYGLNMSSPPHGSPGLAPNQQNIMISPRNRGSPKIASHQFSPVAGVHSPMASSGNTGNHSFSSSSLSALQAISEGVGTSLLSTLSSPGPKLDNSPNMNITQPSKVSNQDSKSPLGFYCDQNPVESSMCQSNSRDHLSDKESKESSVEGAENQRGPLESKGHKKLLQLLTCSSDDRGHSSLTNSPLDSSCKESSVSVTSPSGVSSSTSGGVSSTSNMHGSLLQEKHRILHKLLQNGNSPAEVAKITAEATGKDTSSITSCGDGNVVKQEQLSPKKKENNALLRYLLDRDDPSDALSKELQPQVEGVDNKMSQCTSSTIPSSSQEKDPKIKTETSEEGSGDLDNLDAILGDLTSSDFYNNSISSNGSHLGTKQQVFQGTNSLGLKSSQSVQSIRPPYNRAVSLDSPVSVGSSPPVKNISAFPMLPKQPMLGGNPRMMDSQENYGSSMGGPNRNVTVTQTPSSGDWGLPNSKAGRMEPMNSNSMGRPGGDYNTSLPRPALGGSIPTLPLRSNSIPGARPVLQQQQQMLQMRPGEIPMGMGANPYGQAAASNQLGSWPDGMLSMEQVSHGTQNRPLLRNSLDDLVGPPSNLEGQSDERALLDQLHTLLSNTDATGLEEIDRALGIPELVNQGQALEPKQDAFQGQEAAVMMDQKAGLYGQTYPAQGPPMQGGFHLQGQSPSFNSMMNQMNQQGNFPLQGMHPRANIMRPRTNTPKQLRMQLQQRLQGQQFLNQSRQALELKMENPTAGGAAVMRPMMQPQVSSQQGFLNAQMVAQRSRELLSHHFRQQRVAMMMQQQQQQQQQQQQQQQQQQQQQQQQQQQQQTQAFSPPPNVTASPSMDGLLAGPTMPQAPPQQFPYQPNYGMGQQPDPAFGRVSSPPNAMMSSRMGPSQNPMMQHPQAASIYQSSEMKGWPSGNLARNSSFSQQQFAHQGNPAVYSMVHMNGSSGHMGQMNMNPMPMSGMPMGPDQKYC

[2] = tested on: transactivating tegument protein VP16 (Human herpesvirus 1), Gal4-VP16 luciferase reporter; experiment: repression of VP16-driven luciferase reporter – cell-based, luminescence, high throughput, counter-screen for SRC3 inhibitor project (AID 588794; in the data active means inhibition above about 30%); conditions: mammalian cells, at 3.6 µM, active compounds read high
[3] = StAR promoter reporter inhibitors, counter-screen for LRH-1 inverse agonist project, cell-based, luminescence, high throughput (AID 651611; in the data active means inhibition above about 28%); conditions: StAR promoter luciferase reporter counterscreen, at 3.6 µM, active compounds read high
[4] = target: Nuclear receptor subfamily 5 group A member 2 (Homo sapiens) (UniProt O00482); experiment: NR5A2 activity suppression in reporter cells – cell-based, luminescence, confirmation (AID 651613; in the data active means inhibition above about 42%;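 further: HEK293T cells co-transfected with LRH-1 and StAR promoter luciferase reporter; 0% = vehicle wells and 100% = parental cells lacking receptor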); conditions: cell-based LRH-1 luciferase reporter, inverse agonism; at 3.6 µM; active compounds read high
Nuclear receptor subfamily 5 group A member 2 (Homo sapiens), sequence (O00482 whole entry, looked up): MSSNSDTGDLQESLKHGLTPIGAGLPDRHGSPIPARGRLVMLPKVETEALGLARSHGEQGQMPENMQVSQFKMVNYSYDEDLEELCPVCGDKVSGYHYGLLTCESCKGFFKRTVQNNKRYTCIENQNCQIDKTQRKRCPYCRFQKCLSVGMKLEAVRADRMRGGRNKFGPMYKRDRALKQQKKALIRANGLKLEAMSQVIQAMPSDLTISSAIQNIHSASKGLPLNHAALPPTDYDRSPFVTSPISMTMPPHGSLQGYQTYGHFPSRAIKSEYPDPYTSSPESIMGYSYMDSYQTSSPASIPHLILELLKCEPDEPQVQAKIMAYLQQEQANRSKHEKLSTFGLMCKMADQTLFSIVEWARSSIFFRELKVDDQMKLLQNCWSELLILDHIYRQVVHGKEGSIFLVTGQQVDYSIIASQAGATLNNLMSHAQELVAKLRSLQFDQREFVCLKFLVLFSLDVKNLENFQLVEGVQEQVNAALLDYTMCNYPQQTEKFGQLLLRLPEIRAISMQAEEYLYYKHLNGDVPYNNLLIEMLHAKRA

[5] = target: Steroidogenic factor 1 (Homo sapiens) (UniProt Q13285); experiment: inverse agonism at SF1 nuclear receptor – cell-based, luminescence, high throughput, counter-screen for LRH-1 inverse agonist project (AID 651614; in the data active means inhibition above about 44%;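 further: cells cotransfected with StAR promoter reporter and SF1 expression vector; 0% = vehicle on cells with receptor and 100% = vehicle on cells lacking receptor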); conditions: cell-based SF1 luciferase reporter, at 3.6 µM, active compounds read high
Steroidogenic factor 1 (Homo sapiens), sequence (Q13285 whole entry, looked up, the tested form may be a part): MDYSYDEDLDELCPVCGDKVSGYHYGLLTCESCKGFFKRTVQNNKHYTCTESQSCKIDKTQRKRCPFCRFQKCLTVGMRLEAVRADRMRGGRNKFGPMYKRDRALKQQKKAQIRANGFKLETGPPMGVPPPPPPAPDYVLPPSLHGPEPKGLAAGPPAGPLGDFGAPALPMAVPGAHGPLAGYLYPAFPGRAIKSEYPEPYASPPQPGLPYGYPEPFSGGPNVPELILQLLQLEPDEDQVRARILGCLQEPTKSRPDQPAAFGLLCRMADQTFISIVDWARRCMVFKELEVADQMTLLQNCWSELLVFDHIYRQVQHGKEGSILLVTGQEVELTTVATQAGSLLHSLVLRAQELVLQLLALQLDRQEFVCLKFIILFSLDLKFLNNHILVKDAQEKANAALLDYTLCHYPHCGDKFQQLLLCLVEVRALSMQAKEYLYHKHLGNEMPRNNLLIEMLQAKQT

[6] = compounds suppressing VP16-driven luciferase signal – cell-based, luminescence, high throughput, counter-screen for LRH-1 inverse agonist project (AID 651615; in the data active means inhibition above about 33%); conditions: Gal4-VP16 luciferase reporter cells, at 3.6 µM, active compounds read high

Measured: inhibition

CCCOc1ccc(Br)cc1CSC(=N)N
active: [2] 33.3% | [4] 102% | [5] 53.8% | [6] 83.7%
inactive: [1] 17.9% | [3] 9.34%

CCCCCc1ccc(OCCCC[n+]2ccccc2)c(CCCCC)c1
inactive: [1] 20.9% | [2] 20.9% | [3] 3.96% | [5] 37.9%
active: [4] 41.8% | [6] 42.3%

CCCCCCCCCCCCCCCCn1cc[n+](C)c1
active: [2] 31.6% | [3] 36% | [4] 65.5% | [5] 70.5% | [6] 64.4%
inactive: [1] 5.39%

CN1/C(=C\C(=O)C[n+]2ccc3ccccc3c2)C(C)(C)c2ccccc21
inactive: [1] 24.8%
active: [2] 50.2% | [3] 35.9% | [4] 89.6% | [5] 77.6% | [6] 66.7%

Cc1ccc(S(=O)(=O)Nc2cc(Cl)c(O)c3ncccc23)cc1
inactive: [1] 28.2% | [2] 24.5%
active: [3] 48.1% | [4] 72.1% | [5] 62.2% | [6] 62%

COC1C(=O)CCC2(CO2)C1(O)C1(C)OC1CC=C(C)C (stereo not drawn)
active: [2] 40.8% | [3] 33.8% | [4] 43% | [6] 42%
inactive: [1] 39.3% | [5] 39.6%

COc1ccc(-c2cn(-c3ccccc3)c3[n+]2CCS3)cc1
active: [2] 35.4% | [4] 61.1% | [5] 60.6% | [6] 45.1%
inactive: [1] 15.7% | [3] 18.2%

Cc1ccc(C(=O)Nc2sc3c(c2C(=O)O)CCCC3)o1
inactive: [1] 17.1%
active: [2] 40% | [3] 32.5% | [4] 75.9% | [5] 78.6% | [6] 61.7%
